Laboratory results published in PubChem BioAssay.
Active and inactive are the calls of the source.

Legend:
[1] = optical density shifts of acrAB sulA E. coli – strain DRC41, OD650, 48 h, E. coli filamentation inducer project, primary screen (AID 1152); conditions: higher = more signal, called active from +8 up or from −8 down;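 note: E. coli MC1000 strain DRC41 lacking acrAB efflux pump and sulA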
[2] = probe aLefty1 binding on compound microarray – biochemical, small-molecule microarray, 635/667 nm fluorescence, primary screen (AID 1153); conditions: higher = more signal;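 note: score merges spot fluorescence with signal-to-noise ratio from the scanned slide images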
[3] = plasmodial surface anion channel blockers, osmotic lysis – cell-based, P. falciparum Indochina, OD700, 1 h, primary screen (AID 1154); conditions: P. falciparum Indochina infected RBC osmotic lysis, higher = more signal, called active from +8 up or from −8 down
[4] = plasmodial surface anion channel blockers, osmotic lysis – cell-based, P. falciparum Indochina, OD700, 2 h, primary screen (AID 1155);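 note: lysis reports solute entry through the parasite surface anion channel PSAC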; conditions: P. falciparum Indochina infected erythrocytes, higher = more signal, called active from +8 up or from −8 down
[5] = changes in parasitized red cell lysis, either direction – P. falciparum Indochina, OD700, 3 h, PSAC antagonist project, primary screen (AID 1156); conditions: P. falciparum-infected erythrocytes, osmotic lysis, higher = more signal, called active from +8 up or from −8 down
[6] = plasmodial surface anion channel blockers, osmotic lysis – cell-based, P. falciparum Indochina, OD700, 18 h, primary screen (AID 1157); conditions: P. falciparum Indochina infected erythrocytes, osmotic lysis OD700, 18 h; higher = more signal, called active from +8 up or from −8 down
[7] = S6 kinase pathway phospho-S6 level changes – cell-based, A549, cytoblot, luminescence, serum-stimulated, primary screen (AID 1158); conditions: 5 h, higher = more signal;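 note: serum-stimulated A549 lung adenocarcinoma cells; signal is phosphorylated S6 detected by cytoblot immunostaining with HRP secondary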
[8] = target: NADPH oxidase 2 (Homo sapiens) (UniProt P04839); assay: compounds shifting NOX2 Amplex Red fluorescence – cell-based, HEK293-NOX2, PMA-stimulated, NOX inhibitor project, primary screen (AID 1159); conditions: 45 min, higher = more signal, called active from +8 up or from −8 down; note: test concentration not given here
Chain of NADPH oxidase 2 (Homo sapiens) (P04839 whole entry, looked up): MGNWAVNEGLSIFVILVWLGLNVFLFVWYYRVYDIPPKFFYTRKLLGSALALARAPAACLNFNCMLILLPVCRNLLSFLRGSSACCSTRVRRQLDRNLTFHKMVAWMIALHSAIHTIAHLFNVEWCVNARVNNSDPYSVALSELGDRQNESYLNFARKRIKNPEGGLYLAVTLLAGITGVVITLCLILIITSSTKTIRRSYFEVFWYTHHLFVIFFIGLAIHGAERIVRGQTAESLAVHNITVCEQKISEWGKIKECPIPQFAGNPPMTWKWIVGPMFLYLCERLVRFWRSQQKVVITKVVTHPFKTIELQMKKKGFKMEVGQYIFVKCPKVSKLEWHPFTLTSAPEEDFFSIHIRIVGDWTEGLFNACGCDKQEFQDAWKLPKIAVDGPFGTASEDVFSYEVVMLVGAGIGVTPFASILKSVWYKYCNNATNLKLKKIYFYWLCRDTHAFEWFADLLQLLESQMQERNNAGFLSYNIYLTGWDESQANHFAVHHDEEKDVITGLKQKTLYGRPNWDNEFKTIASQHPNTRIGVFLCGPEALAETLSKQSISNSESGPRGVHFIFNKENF

[9] = target: NADPH oxidase 4 (Homo sapiens) (UniProt Q9NPH5); assay: compounds shifting NOX4 Amplex Red fluorescence – cell-based, HEK293-NOX4, tetracycline-induced, NOX inhibitor project, primary screen (AID 1160); conditions: HEK293-NOX4, Amplex Red H2O2 fluorescence, 45 min; higher = more signal, called active from +8 up or from −8 down
Chain of NADPH oxidase 4 (Homo sapiens) (Q9NPH5 whole entry, looked up): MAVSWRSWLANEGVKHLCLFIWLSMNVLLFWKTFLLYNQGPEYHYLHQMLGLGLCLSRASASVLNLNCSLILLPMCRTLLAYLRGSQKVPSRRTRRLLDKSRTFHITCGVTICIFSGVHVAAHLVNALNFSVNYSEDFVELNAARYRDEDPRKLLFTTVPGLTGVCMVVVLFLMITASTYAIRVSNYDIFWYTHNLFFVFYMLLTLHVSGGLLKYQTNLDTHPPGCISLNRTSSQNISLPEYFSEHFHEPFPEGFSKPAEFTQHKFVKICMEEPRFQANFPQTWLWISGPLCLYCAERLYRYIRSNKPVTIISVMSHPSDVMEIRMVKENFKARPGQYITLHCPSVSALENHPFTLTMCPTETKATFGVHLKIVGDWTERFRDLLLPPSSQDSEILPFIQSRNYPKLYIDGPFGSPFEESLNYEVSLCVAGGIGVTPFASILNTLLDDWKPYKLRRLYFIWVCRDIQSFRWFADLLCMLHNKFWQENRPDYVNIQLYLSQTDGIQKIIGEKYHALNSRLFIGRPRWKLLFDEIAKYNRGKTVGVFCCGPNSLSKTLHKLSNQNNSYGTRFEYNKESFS

[10] = target: NADPH oxidase 5 (Homo sapiens) (UniProt Q96PH1); assay: compounds shifting NOX5 Amplex Red fluorescence – cell-based, HEK293-NOX5, NOX inhibitor project, primary screen (AID 1161); conditions: HEK293-NOX5, ionomycin, 45 min, higher = more signal
Chain of NADPH oxidase 5 (Homo sapiens) (Q96PH1 whole entry, looked up): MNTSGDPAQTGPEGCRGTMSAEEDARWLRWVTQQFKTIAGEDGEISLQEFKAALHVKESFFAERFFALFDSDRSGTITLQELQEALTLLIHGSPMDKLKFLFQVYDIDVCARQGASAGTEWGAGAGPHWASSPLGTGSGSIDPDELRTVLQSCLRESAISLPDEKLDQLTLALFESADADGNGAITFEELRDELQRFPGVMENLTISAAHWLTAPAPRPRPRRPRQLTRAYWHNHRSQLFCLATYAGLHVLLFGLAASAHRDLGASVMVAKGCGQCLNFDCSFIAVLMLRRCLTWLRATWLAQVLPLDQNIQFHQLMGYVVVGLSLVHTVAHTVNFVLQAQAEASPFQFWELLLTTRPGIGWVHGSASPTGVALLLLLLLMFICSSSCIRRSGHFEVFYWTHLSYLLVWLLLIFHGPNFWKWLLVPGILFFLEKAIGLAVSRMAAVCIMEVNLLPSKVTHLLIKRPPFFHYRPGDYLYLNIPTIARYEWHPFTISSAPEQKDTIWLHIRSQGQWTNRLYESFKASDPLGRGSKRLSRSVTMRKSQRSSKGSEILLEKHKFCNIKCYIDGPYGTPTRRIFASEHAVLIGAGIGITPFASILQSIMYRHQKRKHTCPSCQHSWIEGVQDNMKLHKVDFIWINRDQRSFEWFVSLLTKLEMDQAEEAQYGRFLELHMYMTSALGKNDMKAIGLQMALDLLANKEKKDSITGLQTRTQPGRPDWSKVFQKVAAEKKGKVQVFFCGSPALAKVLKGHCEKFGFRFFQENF

With `COc1ccc([Si](C)(C)[C@@H]2[C@@H](CCO)O[C@]3(C(=O)N(Cc4ccccc4)c4ccc(NC(=O)[C@H](C)O)cc43)[C@H]2C)cc1` the z-score [1] was 0.573 (inactive), the composite z-score [2] was 0.621 and the z-score [3] was 12.8 (active). The z-score [4] was 2.77 (inactive), the z-score [5] was -0.919 (inactive) and the z-score [6] was 1.92 (inactive). For the same compound, the z-score [7] was 0.402, the z-score [8] was 0.77 (inactive) and the z-score [9] was 0.452 (inactive). For the same compound, the z-score [10] was 1.8.

With `CCCNC(=O)[C@@]1(C)c2ccccc2C(=O)N(c2ccc(C)cn2)[C@H]1c1ccc(CO)cc1` the z-score [1] was -0.819 (inactive), the composite z-score [2] was 0.0533 and the z-score [3] was 1.57 (inactive). For the same compound, the z-score [4] was 0.123 (inactive), the z-score [5] was 0.181 (inactive) and the z-score [6] was 0.0101 (inactive). The z-score [7] was 0.426, the z-score [8] was -1.23 (inactive) and the z-score [9] was 0.155 (inactive). The z-score [10] was 0.238.

With `[N-]=[N+]=Nc1ccccc1C[C@@]1(C(=O)N2CCOCC2)N=C(c2ccc(OCCCO)cc2)O[C@@H]1c1ccccc1` the z-score [1] was 0.345 (inactive), the composite z-score [2] was -0.88 and the z-score [3] was 28.5 (active). The z-score [4] was 23.8 (active), the z-score [5] was 3.6 (inactive) and the z-score [6] was 2.07 (inactive). The z-score [7] was -0.0419, the z-score [8] was 0.437 (inactive) and the z-score [9] was 0.265 (inactive). For the same compound, the z-score [10] was -1.66.

In the case of `COc1cc(NN2C(C(O)c3cc(OC)c(OC)c(OC)c3)C=CC3C(=O)N(C)C(=O)C32)cc(OC)c1OC` (stereo not given), the z-score [1] is reported as -1.12 (inactive), the composite z-score [2] is reported as 0.179 and the z-score [3] is reported as 0.367 (inactive). For the same compound, the z-score [4] was 0.0378 (inactive), the z-score [5] was 0.508 (inactive) and the z-score [6] was 0.853 (inactive). The z-score [7] was -0.402, the z-score [8] was -1.81 (inactive) and the z-score [9] was -2.26 (inactive). It also gave a z-score [10] of -2.51.

With `C=CC[C@@]1(C(=O)NCCCOC)N=C(c2ccc(OCCCO)cc2)O[C@@H]1c1ccccc1N=[N+]=[N-]` the z-score [1] was 1.37 (inactive), the composite z-score [2] was 0.545 and the z-score [3] was 30.7 (active). The z-score [4] was 29.4 (active), the z-score [5] was 1.93 (inactive) and the z-score [6] was 2.16 (inactive). For the same compound, the z-score [7] was -0.217, the z-score [8] was -3.32 (inactive) and the z-score [9] was -0.66 (inactive). The z-score [10] was -1.64.

With `COC(=O)[C@@]1(Cc2ccc(F)cc2)[C@H]2c3cc(C(=O)N4CCCC4)n(Cc4ccc(C)c(F)c4F)c3C[C@H]2CN1C(=O)c1ccccc1` the z-score [1] was -1.31 (inactive), the composite z-score [2] was 0.746 and the z-score [3] was 5.03 (inactive). The z-score [4] was 0.806 (inactive), the z-score [5] was 0.598 (inactive) and the z-score [6] was 1.06 (inactive). The z-score [7] was -0.389, the z-score [8] was -4.01 (inactive) and the z-score [9] was -7.95 (inactive). It also gave a z-score [10] of -7.01.

With `C=CCNC(=O)[C@H]1[C@@H]2C(=O)O[C@@H](c3ccccc3)[C@@H](c3ccccc3)N2[C@@H](c2ccccc2OCCO)[C@]12C(=O)N(C(=O)OCCOC)c1ccc(C#CC3(O)CCCCCC3)cc12` the z-score [1] was 1.49 (inactive), the composite z-score [2] was 0.25 and the z-score [3] was 1.58 (inactive). For the same compound, the z-score [4] was 0.166 (inactive), the z-score [5] was -0.236 (inactive) and the z-score [6] was -1.57 (inactive). For the same compound, the z-score [7] was 2.01, the z-score [8] was 1.52 (inactive) and the z-score [9] was 1.07 (inactive). The z-score [10] was 0.729.

With `C#CCN(Cc1ccccc1Br)[C@H](/C=C/c1ccccc1)[C@@H](O)Cc1ccccc1` the z-score [1] was 1.47 (inactive), the composite z-score [2] was 0.0999 and the z-score [3] was 1.22 (inactive). For the same compound, the z-score [4] was 0.535 (inactive), the z-score [5] was -0.553 (inactive) and the z-score [6] was 0.132 (inactive). For the same compound, the z-score [7] was -0.135, the z-score [8] was -0.193 (inactive) and the z-score [9] was 0.109 (inactive). The z-score [10] was -0.639.

With `CCCN1C(=O)[C@@]2(Cc3ccccc31)N=C(c1ccc(OCCCO)cc1)O[C@H]2c1ccccc1` the z-score [1] was -0.621 (inactive), the composite z-score [2] was 0.396 and the z-score [3] was 18.6 (active). The z-score [4] was 3.99 (inactive), the z-score [5] was 2.49 (inactive) and the z-score [6] was 0.986 (inactive). For the same compound, the z-score [7] was -0.408, the z-score [8] was -0.135 (inactive) and the z-score [9] was -0.123 (inactive). For the same compound, the z-score [10] was -1.61.

In the case of `C=C(COC)C(=O)CC[C@@H](OC(C)=O)c1cccc(OCCO)c1`, the z-score [1] is reported as 0.0328 (inactive), the composite z-score [2] is reported as -0.152 and the z-score [3] is reported as 4.13 (inactive). The z-score [4] was 1.11 (inactive), the z-score [5] was 0.864 (inactive) and the z-score [6] was 0.529 (inactive). For the same compound, the z-score [7] was -0.487, the z-score [8] was 0.212 (inactive) and the z-score [9] was -1.01 (inactive). It also gave a z-score [10] of -1.06.

For `CCOC(=O)C[C@H]1[C@H](OC(=O)Cc2ccc3c(c2)OCO3)[C@@H](NC(=O)c2ccc3ccccc3n2)c2cc(OCCCO)ccc2N1C(=O)c1ccccc1`, the z-score [1] was 1.43 (inactive), the composite z-score [2] was 0.101 and the z-score [3] was 8.88 (active). For the same compound, the z-score [4] was 1.32 (inactive), the z-score [5] was -0.576 (inactive) and the z-score [6] was 0.308 (inactive). For the same compound, the z-score [7] was -0.246, the z-score [8] was -1.88 (inactive) and the z-score [9] was 0.521 (inactive). It also gave a z-score [10] of -2.

For `COC(=O)c1c(CC[C@@H](CO)NC(=O)N[C@@H](C)Cn2cc(-c3ccccn3)nn2)oc(C(C)=O)c1C(=O)OC`, the z-score [1] was -0.476 (inactive), the composite z-score [2] was -0.106 and the z-score [3] was 1.71 (inactive). For the same compound, the z-score [4] was -1.15 (inactive), the z-score [5] was 0.613 (inactive) and the z-score [6] was -1.08 (inactive). For the same compound, the z-score [7] was 0.42, the z-score [8] was -3.95 (inactive) and the z-score [9] was -2.23 (inactive). It also gave a z-score [10] of -3.06.

With `CCOC(=O)C=Cc1cccc(C)c1O` the z-score [1] was -0.718 (inactive), the composite z-score [2] was -0.0011 and the z-score [3] was 9 (active). For the same compound, the z-score [4] was -0.0712 (inactive), the z-score [5] was 0.193 (inactive) and the z-score [6] was -2.11 (inactive). For the same compound, the z-score [7] was 1.52, the z-score [8] was -5.05 (inactive) and the z-score [9] was -4.89 (inactive). For the same compound, the z-score [10] was -4.98.
